Screens (PubChem BioAssay)
NTR1 agonist: activates human neurotensin receptor 1; P30989; NTR1-U2OS beta-arrestin-GFP spot imaging, agonist mode; activation, % at 20 µM; 330,000 compounds, 0.17% hits; AID 493036;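 active means activation at or above 40% of the spot to cytoplasm intensity ratio, with at least 20 cells analyzed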
Target sequence (P30989 whole entry, looked up): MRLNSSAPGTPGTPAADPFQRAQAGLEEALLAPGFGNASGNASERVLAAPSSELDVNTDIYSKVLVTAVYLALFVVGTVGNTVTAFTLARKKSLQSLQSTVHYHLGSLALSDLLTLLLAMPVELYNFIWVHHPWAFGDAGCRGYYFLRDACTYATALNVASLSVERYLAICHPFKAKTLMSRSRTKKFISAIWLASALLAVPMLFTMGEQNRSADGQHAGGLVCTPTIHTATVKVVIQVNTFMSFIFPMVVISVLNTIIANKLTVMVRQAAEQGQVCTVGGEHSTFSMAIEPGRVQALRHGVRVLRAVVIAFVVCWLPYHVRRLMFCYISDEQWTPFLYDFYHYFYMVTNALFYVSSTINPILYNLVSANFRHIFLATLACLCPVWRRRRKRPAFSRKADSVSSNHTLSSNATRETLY
MEKK2 mut-MEK5: signal of MEK5 binding to mutant human MEKK2 PB1 domain; bead flow cytometry, Alexa488-MEK5 binding to MEKK2 mutant; percent response, % at 10 µM; 290,000 compounds, 0.35% hits; in the data active means percent response above about 24%, passing the limit was not always enough
TMEM16A act: mouse TMEM16A channel activation, primary screen; Q8BHY3; HEK293 TMEM16A/YFP-H148Q/I152L, iodide quench fluorescence; stronger effect = lower value; B-score at 10 µM; 340,000 compounds, 0.3% hits; AID 623877;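 active means fluorescence-ratio B-score plate-corrected deviation score at least 3 library SD below zero, with starting fluorescence score within 5 deviations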;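 further: channel opened by trigger with iodide after compound preincubation; score built on the fluorescence ratio of max minus min over baseline; more negative score means more quench and so TMEM16A activation or potentiation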
MEKK2wt PB1 HTS: raises or lowers MEK5 binding to wildtype human MEKK2 PB1 domain; bead flow cytometry, Alexa488-MEK5 binding to MEKK2 WT; actives lie on both sides; AID 1531; 290,000 compounds, 1.1% hits; binding response (% of control), % at 10 µM; Q9Y2U5; in the data active means binding response below about 67% or above about 130%
ANO1 block: blocks the mouse calcium-activated chloride channel TMEM16A; Q8BHY3; HEK293 TMEM16A/YFP iodide influx fluorescence, ionomycin; normalized B-score (activity score, 25-100; higher = stronger inhibition) at 10 µM; 310,000 compounds, 1.2% hits; AID 588511;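 active means ratio plate-corrected score three or more library SD toward inhibition, starting fluorescence score within five deviations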;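 further: score derived from kinetic fluorescence span divided by baseline fluorescence per well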
MEKK3 PB1 HTS: MEKK3-MEK5 PB1 interaction, increase or decrease. Q99759. bead-based flow cytometry, Alexa488-MEK5 binding to MEKK3; actives lie on both sides; 0 = blocked by unlabeled MEK5, 100 = vehicle. binding response (% of control), % at 10 µM. 290,000 compounds, 1.4% hits. AID 1529;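 active means binding response more than 3 SD above or below the average of its plate-row segment, actives on both sides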;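 further: Alexa488 bead fluorescence after subtracting the streptavidin-only scavenger bead signal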
TMEM16A reconf: re-confirmation of mouse TMEM16A chloride channel inhibitors; shares compounds with ANO1 block; HEK293 TMEM16A/YFP-H148Q, iodide quench fluorescence; ionomycin added to raise cell calcium; inhibition, % at 10 µM; 2,300 compounds, 39% hits; AID 652189;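 active means mean duplicate percent inhibition, scaled so buffer wells are 0 and the reference blocker 100, over three buffer SD above buffer mean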
TMEM16A Ca cntr: alters calcium mobilization in TMEM16A HEK293 cells, counter-screen. shares compounds with ANO1 block. TMEM16A/YFP HEK293, Fluo4 calcium mobilization. calcium response (% of ionomycin), % at 10 µM. 2,300 compounds, 2% hits;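 active means duplicate-averaged calcium signal over 20% of the ionomycin maximum, relative to buffer baseline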;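 further: each well's signal is peak minus trough fluorescence divided by its pre-addition baseline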
Parental YFP cnt: counter-screen for TMEM16A inhibitors: effect in parental YFP-HEK293 cells; shares compounds with ANO1 block; iodide YFP quench, ionomycin; YFP ratio F(max-min)/F0 at 10 µM; 2,300 tested, under 10 active; AID 652233;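 active means yellow fluorescent protein signal ratio exceeding the buffer control mean by over 5 SD of those controls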;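 further: ratio is mean of duplicate wells from kinetic YFP trace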
ClC-1 inh: blocks the rat ClC-1 voltage-dependent chloride channel. shares compounds with ANO1 block. CHO ClC-1-YFP, iodide influx fluorescence quench; iodide control reads 0, buffer control 100. ratio percent, % at 10 µM. 2,300 tested, under 10 active. AID 652236;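 active means duplicate-mean ratio percent above the mean of iodide-only control wells, which defines zero, plus 5 of their SD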;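 further: higher percent means stronger block of ClC-1 iodide influx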
Each line names hits and unclear results; the compound was inactive in the other large screens (follow-up assays come after a bar, where shown). The list is not random: actives were taken first. Their share in the collection is about 3.4%.

O=S(=O)(c1ccc2c(c1)OCCO2)N1CCN(c2ncnc3sccc23)CC1	ANO1 block 25 | TMEM16A reconf 17% | TMEM16A Ca cntr inactive | Parental YFP cnt inactive | ClC-1 inh inactive
Cc1ccc(C(=O)N(Cc2nc3ccccc3c(=O)[nH]2)C2CCCC2)cc1	ANO1 block 100 | TMEM16A reconf inactive | TMEM16A Ca cntr inactive | Parental YFP cnt inactive | ClC-1 inh inactive
COC(=O)c1c(NS(=O)(=O)c2ccc(C)cc2)sc2c1CCC(C)C2 (stereo unspecified)	ANO1 block 100 | TMEM16A reconf 30% | TMEM16A Ca cntr inactive | Parental YFP cnt inactive | ClC-1 inh inactive
Cc1cc(F)ccc1NC(=O)c1cccnc1	none
C=CCn1c(SCC(=O)NCC)nc2sc3c(c2c1=O)CCC3	none
COc1ccc(/C=N/N(C)c2cc(=O)n(C)c(=O)[nH]2)cc1OC	none
CCn1cc(CN2CCCC(CNC(=O)COc3ccccc3OC)C2)c(C)n1 (stereo unspecified)	none
Cc1[nH]c(N=Nc2ccccc2)nc1N=Nc1ccccc1	ANO1 block 100 | TMEM16A reconf inactive | TMEM16A Ca cntr inactive | Parental YFP cnt inactive | ClC-1 inh inactive
CCCCN1C(=O)c2ccc(C(=O)OCC(=O)NCCc3ccc(S(N)(=O)=O)cc3)cc2C1=O	none (no result: MEKK2 mut-MEK5, MEKK2wt PB1 HTS, ANO1 block, MEKK3 PB1 HTS)
CCOC(=O)c1cc2c(=O)n3cccc(C)c3nc2n(CCOC)c1=NC(C)=O	none
Cc1cc(C)nc(SCC(=O)Nc2ccc(N3CCOCC3)c(Cl)c2)n1	ANO1 block 100 | TMEM16A reconf inactive | TMEM16A Ca cntr inactive | Parental YFP cnt inactive | ClC-1 inh inactive
O=C(COC(=O)C1COc2ccccc2O1)Nc1ccc(Cl)cc1 (stereo unspecified)	none (no result: MEKK2 mut-MEK5, MEKK2wt PB1 HTS, ANO1 block, MEKK3 PB1 HTS)
Cc1ccccc1NC(=O)CN1C(=O)N/C(=C\c2ccc(N3CCOCC3)c(F)c2)C1=O	none
CC(C)(C)C(=O)Nc1nc(C2CCCN2S(=O)(=O)c2ccc(Cl)cc2)cs1 (stereo unspecified)	none
O=S(=O)(c1ccc2c(c1)OCCO2)N1CCC(O)(c2ccc(Cl)cc2)CC1	ANO1 block 100 | TMEM16A reconf inactive | TMEM16A Ca cntr inactive | Parental YFP cnt inactive | ClC-1 inh inactive
CC1CCCN(C(=O)C(C)Sc2nc(-c3ccccc3)cc(C(F)(F)F)n2)C1 (stereo unspecified)	ANO1 block 100 | TMEM16A reconf inactive | TMEM16A Ca cntr inactive | Parental YFP cnt inactive | ClC-1 inh inactive
O=C(O)COc1ccccc1/C=N/NC(=O)c1ccc(F)cc1	none
COc1ccc(/C(N)=N/OC(=O)CSc2ccccc2)cc1	none
CCN1CCN(C(=O)/C(=C/c2cccs2)NC(=O)c2ccc(C)c(C)c2)CC1	none
CCOc1cc(C(=S)N2CCC(O)CC2)ccc1OS(=O)(=O)c1ccc(Br)cc1	ANO1 block 25 | TMEM16A reconf inactive | TMEM16A Ca cntr inactive | Parental YFP cnt inactive | ClC-1 inh inactive
CCc1cccc(NS(=O)(=O)c2c(C)nc3sc(CC)nn3c2=O)c1	none
